Source: PubChem BioAssay
HSF-1 act: increases HSF-1 driven luciferase reporter signal | NIH3T3-HGL HSF-1 luciferase reporter, MG132, 8 h; 100% = twice DMSO control signal | activation, % at 9 µM | hit rate 1.7% among 300,000 | AID 504408;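 active = mean replicate activation of at least 50% with a set share of replicates each reaching 50%; inconclusive = only one of those two conditions met; inactive = mean below 50% and too few replicates reaching it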
pCIP destab: p/CIP protein destabilization | Q05BA5 | decrease of EGFP signal, % at 10 µM | hit rate 0.01% among 290,000 | F442A p/CIP-EGFP cells, EGFP fluorescence, 16 h | AID 1984;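 active = EGFP signal decrease of at least 30% at 10 µM or well 3 SD below plate mean, unless failing retest; inactive = the rest, including hits failing retest or dose response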
NALP1 yeast inh: NALP1 inhibition | S. cerevisiae NALP1/ASC/caspase-1 growth, X-gal OD620, 72 h | inhibition, % at 10 µM | hit rate 0.61% among 280,000; in the data active = inhibition mostly above about 24%, no sharp cut-off; inactive = mostly below about 32%
HSP90 refold inh: HSP90 refolding inhibition in rabbit reticulocyte lysate; luciferase refolding luminescence, 3 h; inhibition, % at 5.6 µM; hit rate 0.91% among 290,000; AID 1789;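 active = inhibition above the screen-wide mean plus 3 SD, computed separately per campaign, cut at about 16% in these data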;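 note: inhibitors lower the luminescence because luciferase stays unfolded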
Hsp70 activator: transcriptional activators of Hsp70; activation, % at 10 µM; HeLa Hsp70 promoter luciferase reporter, luminescence; scaled: vehicle 0, proteasome-inhibitor control 100%; hit rate 0.04% among 200,000; AID 1203;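 active = activation above the mean across all tested compounds plus 3 SD, cutoff set per campaign, cut at about 5.5% in these data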
HSF1 inh: HSF1 inhibition | activity change, negative = inhibition, % at 7.5 µM (by protocol) | NIH3T3-HGL HSE-luciferase, MG132-induced, luminescence 8 h; stronger effect = lower value | hit rate 0.77% among 300,000;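 active = more than half of replicate wells show activity change below -50%, luminescence cut by over half; inconclusive = some wells, but at most half, below -50%; inactive = no replicate well below -50%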;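 note: luciferase reports HSF-1 transcriptional activity via heat shock element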
Each line names hits and unclear results; the compound was inactive in the other large screens. This is a sample that favours compounds with a hit; in the whole collection about 3.8% have one here.

CCSc1nsc(NC(=O)Nc2cccc(F)c2)n1	none (no result: Hsp70 activator)
COc1cccc(NC(=S)N(CCN(C)C)C(C)c2cccnc2)c1 (stereo not drawn)	none
Cc1nc2ccccc2cc1OCc1ccc(Cl)cc1	HSF-1 act 59.1
CCn1ncc(Br)c1C(=O)Nc1ccc(C(C)C)cc1	HSF-1 act 58.9 (no result: Hsp70 activator)
COc1ccc2ccn(S(=O)(=O)c3ccccc3)c2c1	none (no result: Hsp70 activator)
COc1ccc(C2CC(C)(c3ccc(OC)cc3)Nc3ccccc3N2)cc1 (stereo not drawn)	HSF-1 act 58 (no result: Hsp70 activator)
Cc1nc2nc(SCC(=O)O)nn2c(C)c1Cc1ccccc1Cl	none
COc1cccc(C(=O)Nc2nnc(SCC(=O)NC3CC3)s2)c1	none (no result: Hsp70 activator)
c1cc2c(c(NCc3ccncc3)c1)CCCC2	NALP1 yeast inh 37.9
O=C1CCC(=O)N1CNc1ccccn1	HSF1 inh -70
O=C(COC(=O)c1cncc(Br)c1)NCc1ccccc1	HSF-1 act 53.2
CCOc1ccc2[nH]c(=O)c(CN(Cc3ccc(F)cc3)C(=O)c3ccco3)cc2c1	HSF-1 act 75
COc1cccc(NC(=O)C(OC(=O)/C=C/c2ccc3c(c2)OCO3)c2ccccc2)c1 (stereo not drawn)	HSF-1 act 54
Cc1cccc(/C(N)=N/OC(=O)C23CC4CC(CC(C4)C2)C3)c1	NALP1 yeast inh 59
OCCN1CCN(CC(O)COc2ccc3c(c2)OCO3)CC1 (stereo not drawn)	none
N=c1c(C(=O)NCC2CCCO2)cc2c(=O)n3ccccc3nc2n1Cc1ccccc1 (stereo not drawn)	none (no result: Hsp70 activator)
Cc1cccc(NC(=S)NC(=O)/C=C/c2ccco2)c1	none
Cc1ccc(Nc2nnc(SCC(=O)Nc3cccc(S(=O)(=O)NC4=NCCCCC4)c3)s2)cc1	HSF-1 act 86
CCOc1ccc(CNC(=O)c2ccc3c(c2)N(CC)CCS3)cc1	HSF-1 act 54.5 (no result: Hsp70 activator)
Cc1cccc(-c2cc3nc4c(c(N5CCC6(CC5)OCCO6)n3n2)CCCC4)c1	none (no result: HSF-1 act, pCIP destab, NALP1 yeast inh, HSF1 inh)
Cc1ccccc1NC(=O)c1nc(S(C)(=O)=O)ncc1Cl	HSF-1 act 113 (no result: Hsp70 activator)
O=[N+]([O-])c1cc(/C=N/NC(=S)Nc2ccccc2Cl)ccc1Cl	none (no result: HSF-1 act, HSF1 inh)
CC(=O)c1cccc(NC(=O)C(OC(=O)c2cccs2)c2ccccc2)c1 (stereo not drawn)	none
O=S(=O)(c1ccc(Cl)c(NC(=S)N/N=C/c2ccc(O)cc2)c1)N1CCOCC1	HSF-1 act 56.1
CN(CC(=O)Nc1ccc(Cl)cc1)C(=O)CCc1nc2sc3c(c2c(=O)[nH]1)CCCC3	none (no result: pCIP destab, NALP1 yeast inh, HSP90 refold inh, Hsp70 activator)
CCOc1ncccc1C(=O)NC(C)CCc1ccccc1 (stereo not drawn)	none (no result: Hsp70 activator)
O=C(NC(=S)N1CCN(c2ccc(C(F)(F)F)cc2[N+](=O)[O-])CC1)c1cccs1	HSF1 inh -94
O=C1NCCCC1C(=O)N/N=C/c1cccc(Cl)c1 (stereo not drawn)	none (no result: Hsp70 activator)
Nc1nnnn1/N=C\c1ccc(Cl)c([N+](=O)[O-])c1	HSF-1 act inconclusive
CCOc1ccc(CNCCCSc2ncccn2)cc1OC	HSF1 inh -68 (no result: Hsp70 activator)
CC1=NN(c2ccccc2)C(=O)C1N=Nc1cccc(O)c1 (stereo not drawn)	HSF-1 act inconclusive, NALP1 yeast inh 31.8 (no result: Hsp70 activator)
O=C(O)c1ccc(Nc2nc(-c3cc4ccccc4oc3=O)cs2)cc1O	HSF-1 act 65.0
O=C(/C=C/c1ccco1)Nc1nc(-c2ccccc2)cs1	HSF-1 act 58.2
CN1CCCN(C(=O)CC(c2ccccc2)c2ccccc2)CC1	none
CC(C)CN(/C=N/c1sc2c(c1C#N)CCCCC2)CC(C)C	none
O=C(CN1CCN(c2ccccc2)CC1)NCc1ccc(F)cc1	HSF1 inh -56 (no result: Hsp70 activator)
Cc1c2cnn(CC(=O)NCCCN3CC(C)CC(C)C3)c(=O)c2c(C)n1Cc1ccccc1Cl (stereo not drawn)	none (no result: Hsp70 activator)
CC(C)N(C(C)C)S(=O)(=O)c1ccc(N2CCc3ccccc3C2)nc1	HSF-1 act 130.4 (no result: Hsp70 activator)
CCOc1ccc(N(CC(=O)N2CCCCCC2)S(C)(=O)=O)cc1	none (no result: NALP1 yeast inh, Hsp70 activator)
N/C(=N\OC(=O)c1ccccc1Cl)c1ccc(Cl)cc1	none (no result: NALP1 yeast inh)
COc1ccc(C(=O)NNC(=O)CN(C)S(=O)(=O)c2ccc(Cl)cc2)c(OC)c1OC	none (no result: pCIP destab, NALP1 yeast inh, HSP90 refold inh, Hsp70 activator)
O=C(NCCc1ccc(Cl)cc1)c1cc(S(=O)(=O)N2CCCCC2)c[nH]1	HSP90 refold inh 38 (no result: Hsp70 activator)
Cc1csc(C(=O)O)c1NC(=O)c1cccc([N+](=O)[O-])c1	none
CC(C)(CCO)NC(=S)NC1CC2C=CC1C2 (stereo not drawn)	none (no result: Hsp70 activator)
